Assay outcomes deposited in PubChem BioAssay by National Center for Advancing Translational Sciences (NCATS).
Eya2 phos inh: Eya2 (human) phosphatase inhibition; hit rate 0.006% among 330,000; O00167; recombinant Eya2, OMFP fluorescence dephosphorylation (OMFP is methylfluorescein phosphate); AID 488837; Potency, µM (titrated, usually from 76.9 µM), most hits filed as inhibitors
Target sequence (O00167 whole entry, looked up): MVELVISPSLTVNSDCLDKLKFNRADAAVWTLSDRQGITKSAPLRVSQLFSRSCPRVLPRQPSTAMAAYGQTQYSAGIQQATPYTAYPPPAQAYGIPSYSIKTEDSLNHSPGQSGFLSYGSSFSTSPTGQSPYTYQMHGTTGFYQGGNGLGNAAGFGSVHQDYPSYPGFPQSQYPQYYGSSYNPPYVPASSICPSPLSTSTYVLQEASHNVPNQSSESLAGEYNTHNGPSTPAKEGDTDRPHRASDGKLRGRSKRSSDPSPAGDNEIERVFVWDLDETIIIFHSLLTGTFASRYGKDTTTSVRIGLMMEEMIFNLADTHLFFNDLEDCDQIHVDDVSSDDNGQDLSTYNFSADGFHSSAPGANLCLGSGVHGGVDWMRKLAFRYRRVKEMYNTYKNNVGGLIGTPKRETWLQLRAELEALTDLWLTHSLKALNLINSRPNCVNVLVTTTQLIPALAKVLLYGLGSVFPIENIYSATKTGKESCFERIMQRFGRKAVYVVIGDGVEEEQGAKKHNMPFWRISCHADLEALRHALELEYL
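Eya2 (0.2 uM) preincubated 10 min at ambient with compound, then OMFP substrate added at 50 uM; 10 min reaction in 50 mM HEPES pH 7.5, 50 mM NaCl, 5 uM MgCl2, 0.05% BSA, 1 mM DTT. Fluorescence read at Ex 485/Em 525 nm.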
p53 reactivation: re-activators of mutant p53; H1299 p53-A138V BP100-luciferase reporter, luminescence, 24 h; Potency, µM (highest dose often 92.2 µM), hits mostly activators; hit rate 0.063% among 320,000; AID 504706; further: nearly all actives have a fitted effect of over 45% in size
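p53-null H1299 cells stably carrying temperature-sensitive p53-A138V and a BP100-luciferase reporter were pinned with compounds (4-point, 1:5 series) and held 24 hrs at 37 deg C. Luminescence was read 10 min after detection reagent.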
BCR signal inh: blocks chronic active B-cell receptor signaling | ABC-DLBCL IkBa-CBG/CBR reporter, luminescence ratio, 4 h | Potency, µM (series often up to 46.1 µM), actives largely listed as inhibitors | hit rate 0.05% among 340,000 | AID 493014; active means well fitted inhibition curve with a large enough effect in the signal ratio, with a control signal flat, not every such curve was filed as active; inconclusive means small, poorly fitted or top-dose-only effect, or effect the other way, or a change in a side signal; the % refers to the signal ratio
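TMD8 human ABC-DLBCL cells with doxycycline-inducible IκBα–green luciferase fusion and unfused red luciferase, in 0.5% FBS medium; compounds up to 46 uM, 4 h at 37C. Green/red luminescence ratio, filter-overlap corrected, fitted to concentration-response curves.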
B2AR arrestin: beta2AR (human) beta-arrestin recruitment activity; P07550; beta-arrestin recruitment to beta2AR, cell-based reporter; Potency, µM (titrated, usually from 46.1 µM), actives largely listed as activators; hit rate 0.02% among 330,000; AID 492947; further: nearly all actives have a fitted effect of over 65% in size
USP2a block: blocks human ubiquitin-specific protease USP2a | hit rate 0.01% among 330,000 | Potency, µM (series often up to 38.3 µM), usual class: inhibitors | AID 463254 | USP2 core, Ub-CHOP2 coupled fluorogenic reporter, 485/531
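Cell-free coupled assay: 10nM USP2 core preincubated 30min RT with compound in Tris-HCl pH 8.0/CaCl2/CHAPS buffer, then 25nM Ub-CHOP2 and 25nM reporter substrate; fluorescence (Ex 485/Em 531) read after 60min RT, normalized to NEM inhibition, concentration-response curves fitted.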
Large screens that a line does not name were inactive; ! = repeats disagree. Only some compounds are listed: those with a hit (about 0.15% of all), similar ones and a draw of the others. Unless noted, the call rests on the fitted dose curve; in most records, active means well fitted curve in the direction sought with a large enough effect; inconclusive means small, poorly fitted or top-dose-only effect, or another doubt; inactive means no such curve, though single readings can be large; an effect the other way counts as inactive or inconclusive.

Clc1ccccc1C1Nc2cccc3cccc(c23)N1	B2AR arrestin inconclusive
c1ccc(-c2noc(-c3ccccc3-c3ccccc3)n2)cc1	BCR signal inh inconclusive
Cc1cccc(Oc2nc3c(C)cccn3c(=O)c2/C=C(\C#N)c2nc3ccccc3[nH]2)c1	none (no result: Eya2 phos inh, p53 reactivation, B2AR arrestin, USP2a block)
Oc1ccc(CNc2cccc(C(F)(F)F)c2)c2cccnc12	none (no result: p53 reactivation)
COc1ccc(-c2cc3cc4c(cc3cn2)OCO4)cc1	BCR signal inh inconclusive
NC(=O)c1sc2nc3c(c(-c4ccco4)c2c1N)CCC3	BCR signal inh inconclusive
Cc1cccnc1NC(=O)c1ccc([N+](=O)[O-])o1	p53 reactivation 11µM
COc1cccc(/C=N/NC(=S)Nc2cccc(S(=O)(=O)N(C)C)c2)c1	BCR signal inh inconclusive, B2AR arrestin 18µM
CC(=O)Nc1cc(C(=O)OCC(=O)c2ccc(Cl)cc2Cl)ccc1C	none
COCCNC(=O)c1cc(-c2ccc3c(c2)OCO3)on1	p53 reactivation 20µM
O=C1/C(=C/c2ccsc2)CC/C1=C\c1cccs1	none (no result: p53 reactivation, BCR signal inh, B2AR arrestin, USP2a block)
CCCC12CN3CC(CCC)(CN(C1)C3c1ccccc1)C2=O (centres undefined)	none (no result: Eya2 phos inh, p53 reactivation, B2AR arrestin, USP2a block)
O=C(O)c1ccc(CSc2nnc(-c3ccco3)o2)cc1	BCR signal inh 18µM
COc1cc(OC)c2cc(C(=O)N/N=C/c3cccc(OC)c3O)[nH]c2c1	p53 reactivation inconclusive, BCR signal inh inconclusive
Cc1ccc(NC(=S)NNC(=S)Nc2ccc(C)cc2C)cc1	BCR signal inh 18µM
CCOc1ccc2nc(N3C(=O)/C(=C/c4ccccc4)NC3=S)sc2c1	p53 reactivation 13µM, BCR signal inh inconclusive
COc1cccc(/C=N/NC(=O)c2cc3c(OC)ccc(OC)c3[nH]2)c1O	BCR signal inh 3.2µM
CC(C)(C)NC(=O)C(c1ccc(F)cc1)N(Cc1ccccc1Cl)C(=O)c1ccn[nH]1 (centres undefined)	BCR signal inh inconclusive, B2AR arrestin 1µM
Cc1ccc(C(=O)c2cc([N+](=O)[O-])ccc2N2CCCCC2)cc1	BCR signal inh 23µM
O=C(Nc1ccc(Cl)c(C(F)(F)F)c1)c1nc2ccccc2nc1N1CCCCC1	none (no result: Eya2 phos inh, p53 reactivation, B2AR arrestin, USP2a block)
CCOc1ccc2c(c1)C(=NNC(=O)c1ccncc1)c1cc(OCC)ccc1-2	p53 reactivation 40µM, BCR signal inh inconclusive
Fc1cccc(CNc2ncnc3ccc(-c4ccoc4)cc23)c1	none (no result: p53 reactivation)
CCOc1ccc(NC(=O)CSc2nccn2C)cc1	p53 reactivation 45µM, BCR signal inh inconclusive
Cc1cc2c(cc1Cl)N(C(=O)Nc1ccc(Oc3cccnc3C)nc1)CC2	none (no result: p53 reactivation, BCR signal inh, B2AR arrestin, USP2a block)
COc1ccc(-c2noc(CSc3nc(N)c(-c4ccccc4)c(=O)[nH]3)n2)cc1OC	BCR signal inh 21µM
CCc1ccc(C(=O)c2cn(CC(=O)Nc3cccc(OC)c3)c3ccc(OC)cc3c2=O)cc1	BCR signal inh inconclusive (no result: p53 reactivation)
CCC(NC(C)C)C(O)c1ccc(O)c2[nH]c(=O)ccc12 (centres undefined)	B2AR arrestin 0.18µM
Cc1ccccc1NC(=O)c1ccc([N+](=O)[O-])o1	BCR signal inh inconclusive
CN(C)c1cccc(C(=O)NNC(=O)CN2C(=O)C3CC=CCC3C2=O)c1 (centres undefined)	p53 reactivation 45µM
CCn1nnnc1SCC(=O)Nc1ccc2c(c1)OCCO2	p53 reactivation 10µM
Oc1ccc(/C=N/Nc2ccc(C(F)(F)F)cn2)c(O)c1	p53 reactivation 11µM, BCR signal inh inconclusive
COc1ccc(-c2cc(C(C)=O)c(C)n2CCC(=O)Nc2ccc(C)cc2Cl)cc1	none (no result: Eya2 phos inh, p53 reactivation, B2AR arrestin, USP2a block)
CCC(C)(C)NC(=O)C(c1ccccc1F)N(C(=O)c1ccn[nH]1)c1ccccc1 (centres undefined)	none
COC(=O)/C(=C\C(=O)c1ccccc1)Nc1cccc(C(F)(F)F)c1	p53 reactivation 28µM
Cn1ccnc1SCC(=O)Nc1ccc(Oc2ccccc2)cc1	p53 reactivation inconclusive, BCR signal inh inconclusive
COCCCNC(=O)CSc1nc2cc3c(cc2c(=O)n1CCCC(=O)NCc1ccc2c(c1)OCO2)OCO3	none (no result: Eya2 phos inh, p53 reactivation, B2AR arrestin, USP2a block)
N#C/C(=C\c1cccs1)C(=O)c1ccccc1Cl	BCR signal inh inconclusive
O=C(/C=C/c1ccccc1)NC(=O)c1ccccc1O	p53 reactivation 28µM, BCR signal inh inconclusive
O=C(NCc1ccc2c(c1)OCO2)c1cc([N+](=O)[O-])ccc1N1CCCCC1	BCR signal inh 23µM
CCOC(=O)c1c(S(=O)(=O)N2CCCC(C(=O)N3CCN(c4ccccc4)CC3)C2)c(C)n(C)c1C (centres undefined)	none (no result: Eya2 phos inh, p53 reactivation, B2AR arrestin, USP2a block)
CN=c1scc(-c2ccccc2F)n1/N=C/c1ccc(O)c(O)c1O	USP2a block 13µM
CC(=O)Nc1cc(C(=O)OCC(=O)c2ccc(C)cc2)ccc1C	p53 reactivation 28µM
Nc1c(C(=O)NC2CC2)sc2nc3c(c(-c4ccco4)c12)CC/C3=C/c1ccco1	USP2a block 22µM
O=C1C(SCCO)=C(SCCO)C(=O)c2ccccc21	Eya2 phos inh 50µM!, BCR signal inh inconclusive
CN1C2CC(OC(=O)[C@H](CO)c3ccccc3)CC1C1OC12 (some centres undefined)	none (no result: p53 reactivation, BCR signal inh, B2AR arrestin, USP2a block)
CN(C)c1ccc(-c2noc(-c3ccccc3O)n2)cc1	p53 reactivation 7.1µM, BCR signal inh inconclusive
Cc1ccc(-n2ncc3ccccc3c2=O)cc1Cl	none
c1ccc(CSc2nnc(-c3ccco3)o2)cc1	p53 reactivation inconclusive, BCR signal inh inconclusive
O=C1/C(=C/N(C(=O)c2ccco2)c2ccc(Cl)cc2)Sc2ccccc21	p53 reactivation 28µM, BCR signal inh inconclusive
CCOC(=O)C1=C(C)NC(C)=C(C(=O)OCC)C1c1c(F)c(F)c(F)c(F)c1F	none (no result: p53 reactivation, BCR signal inh, B2AR arrestin, USP2a block)
Clc1cccc(C2Nc3cccc4cccc(c34)N2)c1Cl	p53 reactivation inconclusive, BCR signal inh inconclusive, B2AR arrestin 2.8µM
CCCSc1nnc(Sc2nnnn2-c2ccccc2)s1	BCR signal inh 9.2µM
Cc1cccc(C)c1NC(=O)CN1C(=O)C2CC=CCC2C1=O (centres undefined)	none
Cc1ccc(NC(=O)CCC(=O)NNC(=S)Nc2ccccc2)c(C)c1	none
O=C(Nc1ccccc1)Nc1cccc(C(F)(F)F)c1	none
COCCCn1nnnc1SCC(=O)Nc1ccc2c(c1)OCCO2	none
Cc1ccc2oc(C(Cl)(Cl)Cl)cc(=O)c2c1	BCR signal inh 22µM
O=c1c2ccccc2cnn1-c1ccc(Cl)cc1	p53 reactivation 25µM
COc1ccc(C(=O)NNc2ncnc3c2cnn3-c2cccc(Cl)c2)cc1OC	none (no result: Eya2 phos inh, p53 reactivation, B2AR arrestin, USP2a block)
Cc1ccc(CNc2ncnc3c2c(-c2ccccc2)cn3-c2cccc(Cl)c2)cc1	none (no result: Eya2 phos inh, p53 reactivation, B2AR arrestin, USP2a block)
c1ccc(-c2cc3cc4c(cc3cn2)OCO4)cc1	p53 reactivation 8.9µM, BCR signal inh inconclusive
CCCn1c(C)cc(C(=O)CSc2nc3ccccc3c(=O)n2Cc2ccco2)c1C	p53 reactivation 25µM
NNC(=O)/C(=C/c1cccs1)NC(=O)c1ccccc1Cl	BCR signal inh 11µM
NC(=S)N/N=C/c1ccccc1OC(=O)c1cc2ccccc2oc1=O	p53 reactivation inconclusive, B2AR arrestin 13µM
